From ChEMBL document CHEMBL4296182, “CO-ADD screening of NIH NCI Diversity Set V”
For some of these results: Measured potencies and affinities stand elsewhere.

Test system: Escherichia coli
Assay: Antibacterial activity against Escherichia coli ATCC 25922 (CO-ADD:GN_001); MIC in CAMBH media using NBS plates, by Resazurin F(560/590)
Assay type: functional
Conditions: Concentration 20 uM, ASSAY_TEST Inhibition of Bacterial Growth, detection method Resazurin, Fluorescence (ex560/em590), MEDIA CAMHB, plate type 384well, CORNING #3640, time 18 hr

| Structure (SMILES) | Inhibition [%] |
| --- | --- |
| O=C(O)c1ccccc1C(=O)Nc1cccc([N+](=O)[O-])c1 | -2.38 |
| Cn1c(=O)c2c(ncn2CCOC(=O)C(C)(C)Oc2ccc(Cl)cc2)n(C)c1=O [THEOFIBRATE] | 14.7 |
| Nc1ccccc1-n1nc2ccc3ccccc3c2n1 | 7.22 |
| OC(c1ccccc1)(c1ccccc1)c1nccn1-c1ccccc1 | 5 |
| O=C(Nc1ccc(Br)c2ccccc12)c1ccc2ccccc2c1O | -4.98 |
| CC1(C)N=C(N)N=C(N)N1c1cccc(CN)c1.CCS(=O)(=O)O | 11.68 |
| COc1cc(C(=O)C(=O)c2cc(OC)c(O)c(OC)c2)cc(OC)c1O | -5.19 |
| CCCCOc1ccc(NC(=O)Nc2nnc(C)s2)cc1 | 5.52 |
| OC(COc1cccc2ccccc12)CN1CCN(c2ccccc2Cl)CC1 (stereo not drawn) | -13.55 |
| O=C(/C=C/c1ccc(Cl)s1)c1ccc(Cl)s1 | -1.03 |
| O=C(Oc1cccnc1O)c1cccc(Cl)c1 | 6.47 |
| O=C(Nc1cccc2ccccc12)c1ccccc1 | 5.05 |
| COc1ccc(/N=N/c2c(N)n[nH]c2N)cc1 | 6.79 |
| CC(O)(c1ccccc1)C(c1ccccc1)C1CCCCN1 (stereo not drawn) | -4.2 |
| CC1=CN2C(c3cccc([N+](=O)[O-])c3)=NON(c3ccc(C)cn3)C2C=C1 (stereo not drawn) | 19.37 |
| NNC(=O)c1nnsc1-c1csnn1 | -18.51 |
| Cc1ccc(C2C=CC(C#N)=CN2Cc2ccccc2)cc1 (stereo not drawn) | 11.73 |
| Cc1csc(/N=N/c2ccc(N(C)C)cc2)[n+]1[O-] | 8.16 |
| Clc1ccccc1-c1nc(-c2ccncc2)no1 [PIFEXOLE] | 7 |

Test system: Klebsiella pneumoniae
Conditions: Concentration 20 uM; ASSAY_TEST Inhibition of Bacterial Growth; detection method Absorption (OD600); MEDIA CAMHB; plate type 384well; NBS; CORNING #3640; time 18 hr

| Structure (SMILES) | Inhibition [%] |
| --- | --- |
| S=C(Nc1ccccc1)c1ccccn1 | 19.37 |
| CCSc1nc(C)cc(S)n1 | 13.31 |
| Cc1cc(=O)n2nc(-c3ccc(C(C)(C)C)cc3)cc2[nH]1 | 14.85 |
| Cc1nc(N)nc(Cl)c1CCC1OCCO1 | 6.29 |
| CCCNC(=O)c1ccccc1C(=O)NC1(C(=O)NCCC)CCCC1 | 12.55 |
| COc1ccc2c(C)cc(C)nc2n1 | -0.51 |
| Cc1c(NC(=O)Nc2c(Cl)cccc2Cl)c(=O)n(-c2ccccc2)n1C | 8.26 |
| CSc1cccc(NC(=O)Nc2nc3c(C)cccc3s2)c1 | 7.86 |
| COc1ccc2c(c1)CCCN2C(=N)Nc1ccc(Cl)cc1 | 7.66 |
| COc1ccc(NC(=O)c2cc3ccc4c5ccccc5[nH]c4c3cc2O)cc1 | 7.19 |
| NC(=S)NC(=O)c1ccccc1 | 14.46 |
| Cc1ccc(-c2cssc2=S)cc1 | 2.16 |
| O=C(Nc1ccc2ncccc2c1)Nc1ccc2ncccc2c1 | 9.25 |
| Nc1ccc(C(=O)Nc2cccc(N)c2)cc1 | 4.23 |
| CCOC(=O)c1c(C)nc(C)c(C(=O)OCC)c1-c1ccc(OC)cc1 | 2.6 |
| CC(C)COc1nc2c(c(=O)n(C)c(=O)n2C)n1C | 5.36 |
| CN1C(=O)c2ccccc2Cc2c(NCc3ccccc3)ncnc21 | 18.62 |
| Nc1ccnn1-c1ccccc1 | 26.2 |
| COc1ccc(/N=N/c2ccc(N)nc2N)cc1 | 7.55 |
| CCOC(=O)c1nc(SC)n(C)c1C(=O)OCC | 2.22 |

| Structure (SMILES) | Inhibition [%] |
| --- | --- |
| O=C(O)c1ccccc1C(=O)Nc1cccc([N+](=O)[O-])c1 | 3.82 |
| Cn1c(=O)c2c(ncn2CCOC(=O)C(C)(C)Oc2ccc(Cl)cc2)n(C)c1=O [THEOFIBRATE] | 11.96 |
| Nc1ccccc1-n1nc2ccc3ccccc3c2n1 | 6.99 |
| OC(c1ccccc1)(c1ccccc1)c1nccn1-c1ccccc1 | 3.43 |
| O=C(Nc1ccc(Br)c2ccccc12)c1ccc2ccccc2c1O | 22.07 |
| CC1(C)N=C(N)N=C(N)N1c1cccc(CN)c1.CCS(=O)(=O)O | 13.8 |
| COc1cc(C(=O)C(=O)c2cc(OC)c(O)c(OC)c2)cc(OC)c1O | 5.73 |
| CCCCOc1ccc(NC(=O)Nc2nnc(C)s2)cc1 | 16.37 |
| OC(COc1cccc2ccccc12)CN1CCN(c2ccccc2Cl)CC1 (stereo not drawn) | 3.22 |
| O=C(/C=C/c1ccc(Cl)s1)c1ccc(Cl)s1 | 0.02 |
| O=C(Oc1cccnc1O)c1cccc(Cl)c1 | 11.85 |
| O=C(Nc1cccc2ccccc12)c1ccccc1 | -4.37 |
| COc1ccc(/N=N/c2c(N)n[nH]c2N)cc1 | 12.54 |
| CC(O)(c1ccccc1)C(c1ccccc1)C1CCCCN1 (stereo not drawn) | 13.38 |
| CC1=CN2C(c3cccc([N+](=O)[O-])c3)=NON(c3ccc(C)cn3)C2C=C1 (stereo not drawn) | 7.72 |
| NNC(=O)c1nnsc1-c1csnn1 | 1.34 |
| Cc1ccc(C2C=CC(C#N)=CN2Cc2ccccc2)cc1 (stereo not drawn) | 11.58 |
| Cc1csc(/N=N/c2ccc(N(C)C)cc2)[n+]1[O-] | 7.6 |
| Clc1ccccc1-c1nc(-c2ccncc2)no1 [PIFEXOLE] | 9.18 |
